Compounds without any hit were thinned out: in the full panel of roughly 83,000, 20% have a hit.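 Results are percent growth after 48 hours of single-concentration exposure. 100 means growth as in untreated cells, lower positive values show inhibition; negative values down to -100 show cell death.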 A number with no mark means an inactive call. Active and inactive are the calls of the source. How the source made its calls: active means growth percent below 10; inactive means the rest.
What was measured:
Assay in all cases: NCI-60 one-dose screen, 48 h (100 = growth as untreated, 0 = no growth, -100 = all killed)
Settings in all cases: 10 µM unless noted
HT29 colon = system: HT29 colon
SNB-75 CNS = system: SNB-75 CNS
SNB-19 CNS = system: SNB-19 CNS
U251 CNS = system: U251 CNS
PC-3 prostate = system: PC-3 prostate
SK-MEL-5 melanoma = system: SK-MEL-5 melanoma
UACC-62 melanoma = system: UACC-62 melanoma
LOX IMVI melanoma = system: LOX IMVI melanoma
SK-MEL-28 melanoma = system: SK-MEL-28 melanoma
SK-MEL-2 melanoma = system: SK-MEL-2 melanoma
SN12C renal = system: SN12C renal
UO-31 renal = system: UO-31 renal
TK-10 renal = system: TK-10 renal
ACHN renal = system: ACHN renal
A498 renal = system: A498 renal
CCRF-CEM leukemia = system: CCRF-CEM leukemia
MOLT-4 leukemia = system: MOLT-4 leukemia
SR leukemia = system: SR leukemia
CAKI-1 renal = system: CAKI-1 renal
EKVX NSCLC = system: EKVX NSCLC

Row | SMILES | growth (HT29 colon) | growth (SNB-75 CNS) | growth (SNB-19 CNS) | growth (U251 CNS) | growth (PC-3 prostate) | growth (SK-MEL-5 melanoma) | growth (UACC-62 melanoma) | growth (LOX IMVI melanoma) | growth (SK-MEL-28 melanoma) | growth (SK-MEL-2 melanoma) | growth (SN12C renal) | growth (UO-31 renal) | growth (TK-10 renal) | growth (ACHN renal) | growth (A498 renal) | growth (CCRF-CEM leukemia) | growth (MOLT-4 leukemia) | growth (SR leukemia) | growth (CAKI-1 renal) | growth (EKVX NSCLC)
1 | O=C1/C(=C/c2ccc([N+](=O)[O-])o2)Oc2ccc(Cl)cc21 | -15.3% (active) | 66.5% | 91.9% | 50.2% | -5.46% (active) | 18.4% | -89% (active) | -61.8% (active) | 11.2% | -45.6% (active) | -41.6% (active) | -86.1% (active) | -59.8% (active) | -61% (active) | 108% | -23.4% (active) | -12.4% (active) | 5.52% (active) |  | 
2 | CCOC(=O)C1=C(C)N2C(=NC3=C(CCC/C3=C\c3ccc(Cl)cc3)C2c2ccc(Cl)cc2)S1 (stereo unspecified) | -54.3% (active) | 64.2% | 55.4% | -100% (active) | 24.3% | 40.8% | 54.7% | -100% (active) | 48.8% | 76.6% | 58.1% | 53.9% | 58.2% | 16.6% | 3.17% (active) | -17% (active) | -3.87% (active) | -8.47% (active) | 62.3% | 
3 | C[n+]1ccc(C#N)c2ccccc21 | 65.1% | 85.7% | 109% | 104% | 107% | 99.1% | 115% | 85.5% | 106% | 77.5% | 104% | 55.4% | 129% | 81.9% | 95.3% | 54.1% | 64.5% | 67.5% |  | 
4 | Cc1c(C(N)=O)sc2nc(SCC(=O)Nc3ccc(Cl)cc3)n(-c3ccccc3)c(=O)c12 | 87.9% | 94.3% | 101% | 98.4% | 73% | 110% | 96.8% | 98.1% | 181% | -16.1% (active) | 95.2% | 121% |  | 106% | 192% | 86.3% | 156% | 106% |  | 98.4%
5 | CN(C(=O)c1ccccc1)N(C)C(=O)c1ccccc1 | 93.4% | 105% | 101% | 108% | 91.6% | 108% | 102% | 106% | 110% | 106% | 105% | 93.2% | 105% | 106% | 100% |  | 88.6% | 92.8% |  | 
6 | CC(=O)NCCSC(=O)C(=O)SCCNC(C)=O | 120% | 93% | 104% | 108% | 109% | 104% | 99.4% | 104% | 118% | 19% | 99.4% | 95.7% | 128% | 108% | 104% | 119% | 112% | 114% | 105% | 
7 | NC(=O)SCC(=O)Nc1ccccc1-c1ccccc1 | 87.2% | 138% | 89.5% | 92.9% | 90.2% | 111% | 81.5% | 90.6% | 116% | 88.9% | 90.7% | 64.9% | 106% | 83% |  | 103% | 98% | 122% | 105% | 
8 | Clc1ccc2nc(Cl)c3ccccc3c2c1 | 44.5% | -15.3% (active) | 53.2% | 20.2% | 84.2% | 84.4% | 96.2% | 83.2% | 97.6% | 99% | 87.3% | 4.03% (active) | 9.12% (active) | 1.26% (active) | 19.7% | 81.6% | 83% | 1.29% (active) | 76.7% | 
9 | S=c1[nH]nc2sc3ccccc3n12 | 101% | 81.6% | 106% | 105% | 112% | 106% | 97.4% | 99.2% | 114% | 103% | 103% | 84.2% | 126% | 99.2% | 76.1% | 100% | 92.7% | 88.5% | 110% | 
10 | CCN(CC)c1ccc(C(O)C2=CC(=O)c3ccccc3C2=O)cc1 (stereo unspecified) | 9.6% (active) | 24.9% | 15.3% | -80.9% (active) | -2.59% (active) | -38% (active) | -45.3% (active) | -51.8% (active) | -23.1% (active) | -27.9% (active) | -28.1% (active) | 22.7% | -31.4% (active) | -58.8% (active) | 6.3% (active) |  | 7.92% (active) | -5.59% (active) |  | 
11 | COc1cc(/C=C2\CCC/C(=C\c3ccc(OCC4CO4)c(OC)c3)C2=O)ccc1OCC1CO1 (stereo unspecified) | -15% (active) | 51.4% | 63.4% | 12.7% | 50.7% | 18.4% | 3.6% (active) | -59.9% (active) | 14.8% | 49.7% | 23.8% | 47.6% | 58.5% | 30.2% | 63.9% | 1.96% (active) | -12.6% (active) | -3.1% (active) | 72.2% | 
12 | O=[N+]([O-])c1ccc2c(c1)S(=O)c1cc([N+](=O)[O-])ccc1N2 | 95% | 87.2% | 109% | 105% | 88.6% | 96.2% | 93.5% | 102% | 104% | 105% | 101% | 77.7% | 110% |  |  | 98.9% | 93% | 121% | 98.8% | 112%
13 | Cc1c(C(N)=O)sc2ncn(Cc3ccccc3)c(=O)c12 | 103% | 92.6% | 102% | 96.9% | 113% | 103% | 102% | 89.6% | 112% |  | 97.8% | 61.7% | 87.8% | 99.6% | 121% | 138% | 114% | 92.8% | -1.53% (active) | 122%
14 | Cc1c(C(N)=O)sc2ncn(CC(=O)Nc3ccc(Cl)cc3)c(=O)c12 | 126% | 101% | 103% | 102% | 97% | 107% | 99.2% | 96.8% | 145% |  | 112% | 160% | 128% | 108% | 126% | 121% | 112% | 85% | 40.6% | 104%
15 | Cn1cc(-c2nc(-c3c[nH]c4ncc(F)cc34)cs2)c2cccnc21 | 112% | 101% | 108% | 98.6% | 104% | 97.9% | 89.1% | 98% | 111% |  | 101% | 100% | 124% | 93.7% | 109% | 102% | 101% |  | 92.5% | 84.3%
16 | CCC(c1ccccc1)c1noc(CCN(CC)CC)n1 (stereo unspecified) | 117% | 86.6% | 105% | 98.1% | 95.5% | 102% | 98.9% | 100% | 101% | 19.4% | 100% | 85.5% |  | 101% | 101% | 48.2% |  | 69.2% | 94.1% | 
17 | COc1ccc(C(=O)/C=C/c2c(Cl)nc3c(c(C)nn3-c3ccccc3)c2-c2ccc(Br)cc2)cc1 | 100% | 88.2% | 101% | 110% | 107% | 101% | 91.8% | 96.4% | 106% |  | 99.4% | 88.1% |  | 101% | 112% |  |  |  | 100% | 
18 | O=C(Nc1nc2ccccc2s1)c1cc(-c2ccc(F)cc2)n2nc(-c3ccccc3)cc2n1 | 74.5% | 38.4% | 71.3% | 18.2% | 56.9% | 72.6% | 70.6% | 45.6% | 85.4% |  | 57.5% | 51.4% | 129% | 13.5% | -9.36% (active) | 21.6% | 61.9% | 18.6% | 53.2% | 68.8%
19 | CNc1ccc(CSc2ccc(Cl)cc2)cc1 | 109% | 95.4% | 89.5% | 97.4% | 72.9% | 97.9% | 83% | 103% |  |  | 92.2% | 58.3% | 126% | 106% | 87% | 33.3% | 61.5% | 55.8% | -3.51% (active) | 104%
20 | O=C(CSc1nc2c(n1Nc1ccccc1)-c1ccccc1SC2)Nc1nc(-c2ccc(Cl)cc2)cs1 | 68.4% | 44.8% | 80.5% | 34.4% | 72.2% | 88.1% | 83.3% | 30.4% | 72% |  | 73.8% | 79.7% | 110% |  | 55% | 44.8% | 78.4% | 27% | 72.8% | 69.8%
